This is an account of results in PubChem BioAssay.

This experiment in a line: modulators of S6 phosphorylation in cells, primary screen, cell-based, A549, cytoblot, luminescence, serum-stimulated (AID 1158).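 Note: serum-stimulated A549 lung adenocarcinoma cells; signal is phosphorylated S6 detected by cytoblot immunostaining with HRP secondary.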 To be noted: A549 phospho-S6 cytoblot, 5 h, higher = more signal.
`CCCC[C@@H](O)C1=C(COC)Cn2c(=O)n(-c3ccccc3)c(=O)n2[C@H]1CO`: the z-score was 1.9.

With `CCN(CC)c1ccc(N2CC=CC34O[C@@H]5C=CCOC(=O)[C@@H]5[C@H]3C(=O)N(CCCO)[C@@H]4C2=O)cc1` (some centres undefined), the z-score was 4.3. `COCCOC(=O)N1C(=O)[C@@]2(c3cc(C#CCC(C(=O)OC)C(=O)OC)ccc31)[C@H](c1ccc(OCCO)cc1)N1[C@H](c3ccccc3)[C@H](c3ccccc3)OC(=O)[C@H]1[C@@H]2C(=O)N1CCCCCCC1` displayed a z-score of -0.0522.

With `CCOC(=O)C1=CC[C@@H](c2ccc(F)cc2)N(S(=O)(=O)c2ccc(C)cc2)[C@H]1c1ccc([N+](=O)[O-])cc1`, the z-score was -0.399. `COC(=O)c1c(CC[C@@H](CO)NC(=O)N[C@@H](Cc2ccccc2)Cn2cc(-c3cncn3C)nn2)oc(C(C)=O)c1C(=O)OC` came in with a z-score of 1.22. On to `O=C(NCCO)C1=C[C@H](Oc2ccccc2I)[C@@H](O)[C@H](NCc2ccc(F)cc2)C1`, for which the z-score is 0.436. As to `CCCCN1CC=CC23O[C@@H]4/C=C\CCC(C)OC(=O)C4[C@H]2C(=O)N(C(C)CO)[C@@H]3C1=O` (some centres undefined), the z-score is -0.0969.

The molecule `CC(C)C[C@@H]1NC(=O)C([C@@H](C)OCc2ccccc2)NC(=O)[C@@]23C(=O)N[C@@H](Cc4ccccc4)C2[C@H](C)[C@@]2(C)O[C@H]2C3/C=C/CC/C=C/CNC1=O` (some centres undefined) returned a z-score of 0.189. For the molecule `COCCOC(=O)N1C(=O)[C@@]2(c3cc(C#CCCO)ccc31)[C@H](C(=O)N1CCc3cc(OC)c(OC)cc3C1)[C@H]1C(=O)O[C@H](c3ccccc3)[C@H](c3ccccc3)N1[C@@H]2c1ccccc1OCCO`, the z-score stood at 0.0854.
